DT40 TDP1 CPT – growth inhibition of DT40 Tdp1-/-;hTDP1 cells with camptothecin (screen for TDP1 inhibitors); chicken DT40 Tdp1-/-;hTDP1 cells + 20 nM CPT, ATP luminescence, 48 h; Potency, µM (highest dose often 46.2 µM), for the others: top-dose activity change, negative = growth inhibition, usual class: inhibitors; actives 12% (n = 420,000); AID 686979; further: potency means the concentration at half of the fitted maximal effect; nearly all actives have a fitted effect of over 55% in size
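Cell growth measured by CellTiter-Glo luminescence after a minimum 48 h, 37 C compound exposure with 20 nM CPT in Tdp1-knockout DT40 cells stably expressing hTDP1, seeded 400/well; qHTS titration format.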
HT1080-NT tox – kills 2HG-producing HT-1080-NT fibrosarcoma cells. HT-1080-NT fibrosarcoma viability, CellTiter-Glo ATP luminescence, 48 h. Potency, µM (highest dose often 46.1 µM), for inactives: top-dose activity, negative = less viability, usual class: cytotoxic. actives 1.6% (n = 360,000). AID 686970;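 further: NT is the 2HG producing partner of a matched IDH1 knockdown line; potency means the concentration at half of the fitted maximal effect; 0% = DMSO-treated cells and -100% = media-only wells without cells; nearly all actives have a fitted effect of over 55% in size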
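Luminescent CellTiter-Glo readout after 48 hours of compound exposure at 37 degrees C defined viability of HT-1080-NT cells. Activity was normalized to DMSO wells and cell-free media wells; concentration-response curves were fitted and assigned curve classes.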
HT1080 IDH1KD tx – HT-1080 IDH1 knockdown cell toxicity (counter line) | HT-1080 IDH1 knockdown viability, ATP luminescence, 48 h | Potency, µM (series often up to 46.1 µM), for the others: at the highest dose activity, negative = toxicity, usual class: cytotoxic | actives 2% (n = 360,000);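 further: potency means the concentration at half of the fitted maximal effect; 0% = DMSO wells and -100% = cell-free medium wells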
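Viability of IDH1-knockdown HT-1080 fibrosarcoma cells was assessed by CellTiter-Glo after 48 h at 37 °C with titrated compound; concentration-effect curves were classified by fit quality and response size.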
TDP1 cell noCPT – qHTS for Inhibitors of human tyrosyl-DNA phosphodiesterase 1 (TDP1): qHTS in cells in absence of CPT. DT40 Tdp1-/- hTDP1 cells, no CPT, ATP luminescence, 48 h. Potency, µM (series often up to 46.2 µM), inactives show at the top dose activity change, negative = growth inhibition, actives largely listed as inhibitors. actives 15% (n = 420,000). AID 686978, 2013; further: potency means the concentration at half of the fitted maximal effect; nearly all actives have a fitted effect of over 55% in size
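Stably hTDP1-transfected Tdp1-null chicken DT40 cells were treated with library compounds minus camptothecin and grown for at least 48 hr at 37 °C, after which cellular ATP was quantified by luminescence.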
IL1B secr inh – blocks inflammasome-driven IL-1 beta release; activity change, % at 57.5 µM; THP-1 LPS/ATP IL-1B secretion, AlphaLISA, 16 h; active compounds read low; actives 4.7% (n = 360,000); in the data active means activity change below about -50%; inconclusive means mostly about -30% to -49%
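THP-1 cells pretreated 1 hr with compounds (up to 57.5 uM final), then stimulated with LPS (250 ng/mL final) plus ATP (1.25 mM final); secreted IL-1B measured by AlphaLISA after 16 hr, decreased signal indicating inhibition.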
Active calls of the source: *; ? = inconclusive; nt = no result shown. Rows were chosen to be rich in hits. Some 19% of all compounds tested hit in one or more screens of this group. Unless noted, the call rests on the fitted dose curve; in most records, active means well fitted curve in the direction sought with a large enough effect; inconclusive means small, poorly fitted or top-dose-only effect, or another doubt; inactive means no such curve, though single readings can be large; an effect the other way counts as inactive or inconclusive. Unless noted, on the % scale 0 is the no-effect control and ±100 the full control effect.

SMILES	DT40 TDP1 CPT	HT1080-NT tox	HT1080 IDH1KD tx	TDP1 cell noCPT	IL1B secr inh
COc1cc(Cl)c(NS(=O)(=O)c2cc3[nH]c(=O)c(=O)[nH]c3cc2C)c(OC)c1	22%	-7%	1%	3%	-1
O=C(CCC(=O)N1CCOCC1)NCc1cccc(C(F)(F)F)c1	-3%	6%	7%	7%	2
O=S(=O)(/N=S1\CC=CCN1S(=O)(=O)c1ccccc1)c1ccccc1 (stereo not given)	?	?	?	21µM*	-86*
O=C(Cc1ccc(Cl)cc1)N/N=C1\CCCc2ccccc21	?	4%	-4%	23µM*	20
CCCCCn1c(=O)[nH]c2cc(C(=O)NCCN(CC)CC)ccc2c1=O	9.2µM*	?	?	21µM*	-12
CCOc1ccccc1CNC(=O)Cn1cc2c(n1)-c1c(oc(C(=O)N3CCCC3)c1C)CC2	13µM*	nt	nt	13µM*	nt
O=C(Nc1ccc(F)c(F)c1)c1cc(S(=O)(=O)NC2CCCCCC2)ccc1F	21µM*	nt	nt	21µM*	nt
CCCCN(CCCC)C(=S)[S-].CCCCN(CCCC)C(=S)[S-].[Zn+2]	15%	nt	nt	-3%	nt
CC1(C(=O)NS(=O)(=O)Cc2cccc(Cl)c2)CCN1C(=O)c1cccc(F)c1 (stereo not given)	-14%	8%	6%	-16%	0
S=C(NCCCc1cnc[nH]1)NCCCN(Cc1ccc(Cl)cc1)c1ccc(Br)cc1	13µM*	nt	nt	-95%	nt
Cc1cccc(Cn2c(=O)n(-c3cc(C)cc(C)c3)c(=O)c3oc4ccccc4c32)c1	8.2µM*	nt	nt	12µM*	nt
CCC(C)c1ccc(NC(=O)COc2c(F)c(F)c(C(F)(F)F)c(F)c2F)cc1 (stereo not given)	?	-13%	-8%	?	-77*
O=C(NN1C(=O)NC2(CCCCC2)C1=O)c1ccc(-c2ccccc2Cl)o1	?	2%	-13%	-29%	?
Nc1nonc1OCCN1CCN(c2ccc([N+](=O)[O-])c3cccnc23)CC1	23µM*	-13%	-9%	?	4
Cc1cccc(Nc2nc(C)nc3c2oc2ccccc23)c1	16µM*	-3%	-2%	?	4
O=C(Nc1cccc(S(=O)(=O)N2CCOCC2)c1)c1cn(-c2ccccc2)nc1-c1ccccc1	?	2%	8%	23µM*	-19
COc1cccc(C(=O)Nc2cccc(C(=O)OCc3cc(=O)n4c5c(sc4n3)CCCC5)c2)c1	?	nt	nt	18µM*	nt
Cc1ccc(-c2cc(NC=O)c3ncc(-c4cnn(C)c4)n3c2)cc1	4.1µM*	?	?	3.7µM*	-51*
CCc1sc(C(=O)NC2CCN(C)CC2)cc1Br	-20%	-7%	0%	?	9
Cc1ccc(SCC(=O)Nc2ccc(O)c(-c3nc4cc(C)ccc4o3)c2)cc1	?	nt	nt	21µM*	nt
Cc1ccc(C)c(-n2c(-c3ccncc3)n[nH]c2=S)c1	3%	14%	20%	-2%	17
CCOc1ccccc1NC(=O)C1CCN(S(=O)(=O)c2c(C)noc2/C=C/c2ccco2)CC1	?	nt	nt	18µM*	nt
COC(=O)[C@@]12C[C@@H](CC(=O)NCc3ccc(OC)c(OC)c3)C(=O)N(CCc3ccc(OC)c(OC)c3)C1=CCC(C)(C)C2	16µM*	-24%	3%	15µM*	-28
Cc1ccc(NC(=O)c2cnccn2)c(C)c1	5%	8%	9%	-7%	-7
CCOC(=O)C1(Cc2cccc(OC)c2)CCN(Cc2ccon2)CC1	?	3%	5%	1%	8
SMILES	DT40 TDP1 CPT	HT1080-NT tox	HT1080 IDH1KD tx	TDP1 cell noCPT	IL1B secr inh
CCN(CC)CCCNC(=O)c1ccc2c(=O)n(CCc3ccccc3)c(=O)[nH]c2c1	-27%	nt	nt	?	nt
Cn1c(CCNC(=O)c2ccco2)nc2cc(NS(=O)(=O)c3ccc(Cl)cc3)ccc21	?	6%	0%	?	-8
CCOc1ccccc1NC(=O)c1cc(S(=O)(=O)NC2CCCC2)ccc1F	-19%	nt	nt	?	nt
O=C(c1cccc(Br)c1)N1CCN(c2cnn(-c3ccccc3)c(=O)c2Cl)CC1	?	-10%	-16%	16µM*	21
Cc1ccccc1-n1ncc2c1CC(C)(C)CC2NC(=O)CSc1ccncc1 (stereo not given)	?	7%	0%	16µM*	-9
CC(C)Cn1c(N)c(C(=O)COC(=O)c2cccnc2Cl)c(=O)n(C)c1=O	?	7%	9%	10µM*	21
N=c1ccn(Cc2ccc(Cl)cc2)cc1	5.2µM*	-17%	-23%	3.7µM*	-22
COc1ccc(N2CCN(c3oc(-c4ccc(OC)c(OC)c4)nc3C#N)CC2)cc1	?	8%	3%	18µM*	-7
CCCn1c(SCC(=O)Nc2cc(S(=O)(=O)N(C)C)ccc2OC)n[nH]c1=O	-4%	-5%	-3%	-28%	16
CCS(=O)CC(=O)Nc1c(-c2ccccc2)oc2ccccc2c1=O (stereo not given)	7%	6%	9%	-8%	nt
Cc1ccc(C)c(N2CCN(Cc3csc(C)c3)CC2)c1	?	nt	nt	23µM*	nt
CC12C=CC(=O)C=C1CCC1C2CCC2(C)C(C(=O)CO)CCC12 (stereo not given)	?	12%	22%	?	3
O=C(/C=C/c1ccccc1Cl)Nc1ccccc1	-28%	-7%	-20%	-19%	-65*
CC[C@@]12C(=O)N(c3cccc(Br)c3)C(=O)N1[C@H](c1ccc(Cl)cc1)[C@@H]1C(=O)N(C3CCCCC3)C(=O)[C@@H]12	?	-18%	-1%	?	?
COc1ccc2c(CNCc3cccs3)c(C(=O)O)n(Cc3ccccc3F)c2c1	?	nt	nt	-28%	nt
CCOC(=O)N1CCC2(CC1)C(C#N)=C(N)Oc1c2c(C)nn1-c1cccc(Cl)c1	16µM*	-4%	?	18µM*	-6
CCCNC(=O)C1(CC2CC(c3ccccc3)=NO2)CCN(C(=O)Cc2ccc(F)cc2)CC1 (stereo not given)	?	0%	1%	?	-1
COc1ccc2nc(N3C(=O)C(O)=C(C(=O)c4ccco4)C3c3ccccc3OC)sc2c1 (stereo not given)	?	4%	-1%	?	13
O=C(O)/C=C/C(=O)Nc1ccc(SC(F)(F)C(F)(F)C(F)(F)F)cc1	-17%	-29%	-25%	-14%	-54*

Screening data as filed in PubChem BioAssay.
